± gives the standard deviation.

The subject of assay [1] is Jurkat. The experiment in a line: mean cell size (FSC-A) relative to DMSO control (fraction of control); higher = larger cells. To be noted: 48 h. The essentials:
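Jurkat cells at 600 cells/µl were incubated for 1 h and then treated for 48h with the Enzo Screen-Well FDA Approved Drug Library v2.0 at 25µM, with DMSO at 0.9% (v/v) final. Compounds that reduced counts below 20% of controls were retested in 10-fold dilutions down to 25nM. Cell count and mean cell size, taken as forward scatter area, were measured by flow cytometry relative to solvent-only controls. Each plate carried 6-12 controls, and values are means of 3 biological replicates.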

Assay [2] concerns Jurkat. The experiment in a line: cell count relative to DMSO control (fraction of control); higher = more cells (less growth inhibition). To be noted: 48 h.

Take `COC[C@@H](NC(C)=O)C(=O)NCc1ccccc1` [Lacosamide] (concentration: 25 µM): the mean cell size with Jurkat [1] was 0.927 ± 0.067. In the assay on Jurkat [2], this compound displayed a cell count of 0.639 ± 0.031.
On the same counts, the results for `C=C1C[C@@H]2[C@H](CC[C@]3(C)C(=O)CC[C@@H]23)[C@@]2(C)C=CC(=O)C=C12` [Exemestane] (concentration: 25 µM) are 0.914 ± 0.029 and 0.422 ± 0.12.
For the compound `CCOC(=O)c1cncn1[C@H](C)c1ccccc1` [Etomidate] (concentration: 25 µM), the mean cell size in the assay on Jurkat [1] was 1.04 ± 0.049. This compound also came in with a cell count in the assay on Jurkat [2] of 0.854 ± 0.055.
On the same counts, the results for `CN(C)C(=O)Oc1ccc[n+](C)c1` [Pyridostigmine Bromide] (concentration: 25 µM) are 0.986 ± 0.027 and 0.651 ± 0.11.
`CC(O)(CS(=O)(=O)c1ccc(F)cc1)C(=O)Nc1ccc(C#N)c(C(F)(F)F)c1` (stereo not drawn) [Bicalutamide] (concentration: 25 µM) came in with a mean cell size with Jurkat [1] of 0.973 ± 0.027. In addition, the cell count in the assay with Jurkat [2] was found to be 0.836 ± 0.064.
`CCCCCCC(=O)O[C@H]1CC[C@H]2[C@@H]3CCC4=CC(=O)CC[C@]4(C)[C@H]3CC[C@]12C` [Testosterone Enanthate] (concentration: 25 µM) showed a mean cell size with Jurkat [1] of 0.954 ± 0.047. In the assay with Jurkat [2], the cell count was 0.703 ± 0.12.
On the same counts, the results for `CN1C(=O)C(O)N=C(c2ccccc2)c2cc(Cl)ccc21` (stereo not drawn) [Temazepam] (concentration: 25 µM) are 0.805 ± 0.037 and 0.916 ± 0.032.
In the assay with Jurkat [1], `N.N.[Cl][Pt][Cl]` [Cisplatin (Cis-Diamineplatinum(Ii) Dichloride )] (concentration: 25 µM) yielded a mean cell size of 1.043 ± 0.0024. In the assay with Jurkat [2], this compound registered a cell count of 0.895 ± 0.045.
For `CCCC(C)(COC(N)=O)COC(N)=O` [Meprobamate (Schedule Iv)] (concentration: 25 µM), in that order: 1.08 ± 0.036 and 0.941 ± 0.069.
